Reference: paper PMC9911399, “Two distinct binding modes provide the RNA-binding protein RbFox with extraordinary sequence specificity”
Residue numbers refer to the chain shown, from its start. Over roughly 16,000 sequences, “ka relative to ugcaugu” has its median near 0.0091; the highest 2% begin near 0.032. Many of the other results were omitted from the sample, so the highest values are more common in it than they were.

T1: RBFOX1 RRM (Homo sapiens, UniProt Q9NWB1 109-208)
T1 sequence: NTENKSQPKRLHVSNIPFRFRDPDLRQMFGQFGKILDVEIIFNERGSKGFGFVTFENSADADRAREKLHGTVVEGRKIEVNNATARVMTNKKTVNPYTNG

B1: AACAGAA (DNA:RNA)
RNA: GGGAGACCGGAAUUCAGAUUGUCCAACAGAAUUAAAUCCCGUCGUAGCCACCA
DNA 1: CAATCTGAATTCCGGTCTCCC
DNA 2: TGGTGGCTACGACGGGATT
B2: AAACGGU (DNA:RNA)
RNA: B1 RNA with C27A, A28C, A30G, A31U
DNA 1: CAATCTGAATTCCGGTCTCCC
DNA 2: TGGTGGCTACGACGGGATT
B3: AGGAGGC (DNA:RNA)
RNA: B1 RNA with A26G, C27G, A30G, A31C
DNA 1: CAATCTGAATTCCGGTCTCCC
DNA 2: TGGTGGCTACGACGGGATT
B4: GGAAUGC (DNA:RNA)
RNA: B1 RNA with A25G, A26G, C27A, G29U, A30G, A31C
DNA 1: CAATCTGAATTCCGGTCTCCC
DNA 2: TGGTGGCTACGACGGGATT
B5: GAAAUGC (DNA:RNA)
RNA: B1 RNA with A25G, C27A, G29U, A30G, A31C
DNA 1: CAATCTGAATTCCGGTCTCCC
DNA 2: TGGTGGCTACGACGGGATT
B6: CUGAUGA (DNA:RNA)
RNA: B1 RNA with A25C, A26U, C27G, G29U, A30G
DNA 1: CAATCTGAATTCCGGTCTCCC
DNA 2: TGGTGGCTACGACGGGATT
B7: GGAUUGC (DNA:RNA)
RNA: GGGAGACCGGAAUUCAGAUUGUCCGGAUUGCUUAAAUCCCGUCGUAGCCACCA
DNA 1: CAATCTGAATTCCGGTCTCCC
DNA 2: TGGTGGCTACGACGGGATT
B8: GUAAUGC (DNA:RNA)
RNA: B7 RNA with G26U, U28A
DNA 1: CAATCTGAATTCCGGTCTCCC
DNA 2: TGGTGGCTACGACGGGATT
B9: AGGCUUG (DNA:RNA)
RNA: B7 RNA with G25A, A27G, U28C, G30U, C31G
DNA 1: CAATCTGAATTCCGGTCTCCC
DNA 2: TGGTGGCTACGACGGGATT
B10: GUAUUGC (DNA:RNA)
RNA: B7 RNA with G26U
DNA 1: CAATCTGAATTCCGGTCTCCC
DNA 2: TGGTGGCTACGACGGGATT
B11: ACCAGGC (DNA:RNA)
RNA: B1 RNA with A26C, A30G, A31C
DNA 1: CAATCTGAATTCCGGTCTCCC
DNA 2: TGGTGGCTACGACGGGATT
B12: UGAAUGA (DNA:RNA)
RNA: B7 RNA with G25U, U28A, C31A
DNA 1: CAATCTGAATTCCGGTCTCCC
DNA 2: TGGTGGCTACGACGGGATT
B13: UGAUGAA (DNA:RNA)
RNA: B1 RNA with A25U, A26G, C27A, A28U
DNA 1: CAATCTGAATTCCGGTCTCCC
DNA 2: TGGTGGCTACGACGGGATT
B14: CCGUUGC (DNA:RNA)
RNA: B7 RNA with G25C, G26C, A27G
DNA 1: CAATCTGAATTCCGGTCTCCC
DNA 2: TGGTGGCTACGACGGGATT
B15: CCAAGUA (DNA:RNA)
RNA: B1 RNA with A25C, A26C, C27A, A30U
DNA 1: CAATCTGAATTCCGGTCTCCC
DNA 2: TGGTGGCTACGACGGGATT
B16: UGACUAA (DNA:RNA)
RNA: B7 RNA with G25U, U28C, G30A, C31A
DNA 1: CAATCTGAATTCCGGTCTCCC
DNA 2: TGGTGGCTACGACGGGATT
B17: AGAUAAC (DNA:RNA)
RNA: B7 RNA with G25A, U29A, G30A
DNA 1: CAATCTGAATTCCGGTCTCCC
DNA 2: TGGTGGCTACGACGGGATT
B18: CCAGGCC (DNA:RNA)
RNA: B7 RNA with G25C, G26C, U28G, U29G, G30C
DNA 1: CAATCTGAATTCCGGTCTCCC
DNA 2: TGGTGGCTACGACGGGATT
B19: CUGUCUG (DNA:RNA)
RNA: B7 RNA with G25C, G26U, A27G, U29C, G30U, C31G
DNA 1: CAATCTGAATTCCGGTCTCCC
DNA 2: TGGTGGCTACGACGGGATT
B20: GGAUACC (DNA:RNA)
RNA: B7 RNA with U29A, G30C
DNA 1: CAATCTGAATTCCGGTCTCCC
DNA 2: TGGTGGCTACGACGGGATT
B21: GGAUGCU (DNA:RNA)
RNA: B7 RNA with U29G, G30C, C31U
DNA 1: CAATCTGAATTCCGGTCTCCC
DNA 2: TGGTGGCTACGACGGGATT
B22: GUCUUGC (DNA:RNA)
RNA: B7 RNA with G26U, A27C
DNA 1: CAATCTGAATTCCGGTCTCCC
DNA 2: TGGTGGCTACGACGGGATT
B23: CACCGGC (DNA:RNA)
RNA: B1 RNA with A25C, A28C, A30G, A31C
DNA 1: CAATCTGAATTCCGGTCTCCC
DNA 2: TGGTGGCTACGACGGGATT
B24: CGGCUUG (DNA:RNA)
RNA: B7 RNA with G25C, A27G, U28C, G30U, C31G
DNA 1: CAATCTGAATTCCGGTCTCCC
DNA 2: TGGTGGCTACGACGGGATT
B25: UGAAUUG (DNA:RNA)
RNA: B7 RNA with G25U, U28A, G30U, C31G
DNA 1: CAATCTGAATTCCGGTCTCCC
DNA 2: TGGTGGCTACGACGGGATT
B26: GGCUUGC (DNA:RNA)
RNA: B7 RNA with A27C
DNA 1: CAATCTGAATTCCGGTCTCCC
DNA 2: TGGTGGCTACGACGGGATT
B27: UGAAUGC (DNA:RNA)
RNA: B7 RNA with G25U, U28A
DNA 1: CAATCTGAATTCCGGTCTCCC
DNA 2: TGGTGGCTACGACGGGATT
B28: GGGAUGC (DNA:RNA)
RNA: B7 RNA with A27G, U28A
DNA 1: CAATCTGAATTCCGGTCTCCC
DNA 2: TGGTGGCTACGACGGGATT
B29: CCCCGGC (DNA:RNA)
RNA: B1 RNA with A25C, A26C, A28C, A30G, A31C
DNA 1: CAATCTGAATTCCGGTCTCCC
DNA 2: TGGTGGCTACGACGGGATT
B30: GUCCGGC (DNA:RNA)
RNA: B7 RNA with G26U, A27C, U28C, U29G
DNA 1: CAATCTGAATTCCGGTCTCCC
DNA 2: TGGTGGCTACGACGGGATT
B31: UAAAUGC (DNA:RNA)
RNA: B7 RNA with G25U, G26A, U28A
DNA 1: CAATCTGAATTCCGGTCTCCC
DNA 2: TGGTGGCTACGACGGGATT
B32: CGGAUGC (DNA:RNA)
RNA: B7 RNA with G25C, A27G, U28A
DNA 1: CAATCTGAATTCCGGTCTCCC
DNA 2: TGGTGGCTACGACGGGATT

Target: T1, RBFOX1 RRM
Assay: EMSA; HiTS-Eq, 1 nM pool, 10 min; buffer printed only for the single-RNA assays: 10 mM Tris pH 7.5, 150 mM NaCl, 3.4 mM EDTA, 0.001% NP-40, 30 C
Conditions: tags: His6 N-terminal (pET28a); label: 5' 32P
Summary of the method: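 Relative association constants, normalised to the cognate motif, were derived by comparing read counts of each RNA species with those of the control reaction. The RNA sequenced was the free fraction, separated by 8% native PAGE after a 10 min equilibration in 50 µL of 1 nM 5′-radiolabelled RNA (7 randomized nucleotides) with increasing concentrations of purified wild-type or mutant RbFox RRM.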

Binder | binding signal
B1 | 0.00258 KA relative to UGCAUGU
B2 | 0.0059 KA relative to UGCAUGU
B3 | 0.0129 KA relative to UGCAUGU
B4 | 0.0946 KA relative to UGCAUGU
B5 | 0.0136 KA relative to UGCAUGU
B6 | 0.0162 KA relative to UGCAUGU
B7 | 0.0376 KA relative to UGCAUGU
B8 | 0.0131 KA relative to UGCAUGU
B9 | 0.0346 KA relative to UGCAUGU
B10 | 0.0151 KA relative to UGCAUGU
B11 | 0.00626 KA relative to UGCAUGU
B12 | 0.0319 KA relative to UGCAUGU
B13 | 0.0191 KA relative to UGCAUGU
B14 | 0.0124 KA relative to UGCAUGU
B15 | 0.00123 KA relative to UGCAUGU
B16 | 0.00904 KA relative to UGCAUGU

Binder | binding signal
B17 | 0.00125 KA relative to UGCAUGU
B18 | 0.0113 KA relative to UGCAUGU
B19 | 0.0306 KA relative to UGCAUGU
B20 | 0.00541 KA relative to UGCAUGU
B21 | 0.0261 KA relative to UGCAUGU
B22 | 0.0291 KA relative to UGCAUGU
B23 | 0.00645 KA relative to UGCAUGU
B24 | 0.0325 KA relative to UGCAUGU
B25 | 0.0261 KA relative to UGCAUGU
B26 | 0.0328 KA relative to UGCAUGU
B27 | 0.0399 KA relative to UGCAUGU
B28 | 0.0515 KA relative to UGCAUGU
B29 | 0.00228 KA relative to UGCAUGU
B30 | 0.00575 KA relative to UGCAUGU
B31 | 0.00992 KA relative to UGCAUGU
B32 | 0.0275 KA relative to UGCAUGU
